Screen size: about 69,000 compounds; about 8,600 (12%) showed an effect of 50% or more. What follows is part of a selection rich in strong results, with near analogues and random picks from the rest.
test system: Plasmodium berghei; assay: Screen against P. berghei liver stage (PbLuc), transformed with Luciferase, at 10uM; assay type: functional, HepG2; conditions: tested at 10 uM

Row | SMILES | INHIBITION
1 | Cn1cccc1C(=O)N1CCC2(CCCN2Cc2ccccc2)CC1 | 45.3%
2 | CCCc1noc(CN2CCN(CCO)CC2)n1 | 9.015%
3 | Cc1cc(=O)n2ncnc2n1CC(O)c1cc(F)ccc1F (configuration not stated) | -4.74%
4 | NC(=O)N1CCCN(CC(=O)NCCc2c(F)cccc2F)CC1 | -52.1%
5 | Clc1ccccc1CN1CCc2nc(C3CCNCC3)ncc2C1 | 23.2%
6 | O=C(CCCOc1ccc(F)cc1F)N1CCCC(n2cccn2)C1 (configuration not stated) | 11.4%
7 | O=C(c1cc[nH]n1)N1CCN(C(c2ccccc2)C(F)(F)F)CC1 (configuration not stated) | 17.1%
8 | C1CC(CN2CCOCC3(CCN(C4CCOCC4)C3)C2)CCO1 (configuration not stated) | 40.9%
9 | COc1ccc(CN2C[C@H]3CC[C@](O)(c4ccc(C)cn4)[C@H]3C2)c(F)c1 | 27.3%
10 | O=C(NCc1cccc(F)c1)N1CCc2ncnc(NC3CC3)c2CC1 | 16.8%
11 | CCc1nc(N2CCC3(CC2)CC(=O)N(Cc2ccc(Cl)cc2)C3)no1 | -88.1%
12 | Cc1nc(CCNC(=O)N2CCC(Cc3cnn(C)c3)C2)cs1 (configuration not stated) | -4.74%
13 | Cc1cnc(CN2CCN(C(C)c3nc(C)no3)CC2)cn1 (configuration not stated) | -14.8%
14 | CCc1cc(=O)n(CC(=O)N2CCCC2)c(-c2ccccc2)n1 | 4.35%
15 | CCc1nnc2n1CCN(c1nc(C)cc(N(C)C)n1)C2 | 71.5%
16 | Cc1cc2ccccc2n1CCC(=O)NCc1ncc[nH]1 | 20.5%
17 | c1cc(-c2ccc3nc(C4CCN(CC5CC5)CC4)nn3c2)cs1 | 23.6%
18 | CC(=O)Nc1nc(CN(C)C2CCCN(c3cccnn3)C2)cs1 (configuration not stated) | 31.2%
19 | Cc1ccc(C(=O)NC2CCN(Cc3nc(C(C)C)no3)CC2)s1 | 13.8%
20 | Cc1nn(C(C)C)c2cnn(CC(=O)N3CCN(C)CC3)c12 | 21.7%
21 | COCC1c2c(cnn2CC2CC2)CCN1Cc1ccc(OC)cc1 (configuration not stated) | 53.1%
22 | CCN1CCC(CC(=O)N(C)CC(=O)c2ccc(O)cc2)CC1 | 55%
23 | CCC(C)NC(=O)CS(=O)(=O)Cc1nc(-c2cccs2)no1 (configuration not stated) | 46.4%
24 | CN1CCC(CNC(=O)c2ccc3cccc(Cl)c3n2)C1 (configuration not stated) | 9.4%
25 | CCC[C@@H]1CN(C(=O)c2ccccc2-c2ccccc2)C[C@H]1N(C)C | 31.7%
26 | Cc1cc(C2CCCN(CC(=O)Nc3nc4c(s3)CCC4)C2)n[nH]1 (configuration not stated) | 75.8%

Row | SMILES | INHIBITION
27 | CC(=O)N1CCN(c2cc(CCN)nc(C3CC3)n2)CC1 | 3.91%
28 | Cc1ccc2c(n1)N(CC(C)C)CCN(S(C)(=O)=O)C2 | 67.2%
29 | c1ccc(CCCN2CCCN(c3ncnc4[nH]ccc34)CC2)cc1 | 52.7%
30 | CC(C)C(C)NC(=O)c1cc(Br)c2c(c1)OCCO2 (configuration not stated) | 23.5%
31 | CCC(C)NC(=O)c1cccc(CNCc2csc(C(C)C)n2)c1 (configuration not stated) | 64.5%
32 | CS(=O)(=O)N1CCC2(CC1)c1ccccc1[C@@H](N1CCSCC1)[C@@H]2O | 24.4%
33 | O=c1c(=CS(=O)(=O)Nc2ccc(Cl)cc2)[nH]c(=O)n2cccc12 | -51.6%
34 | CNc1snc(C)c1C(=O)N1CCCC(n2cccn2)C1 (configuration not stated) | 46.2%
35 | O=C(c1ccc(-c2ccc(O)nc2)s1)N1CCCCC1 | -69.6%
36 | O=S(=O)(CC1CCCO1)Nc1cc(Cl)ccc1-n1cccn1 (configuration not stated) | -15.5%
37 | c1ccc(C(CNc2ncccn2)N2CCOCC2)nc1 (configuration not stated) | 3.48%
38 | Cc1cccc(CN2CC[C@H]3O[C@H](C(=O)Nc4cnccn4)CC[C@H]32)n1 | 34.3%
39 | CC(C)C(NC(=O)NCCNc1ncccn1)c1cccs1 (configuration not stated) | -6.44%
40 | O=C(CC1CC1)N1CCO[C@H]2[C@H](OCCCn3cccn3)CC[C@@H]21 | 55%
41 | CS(=O)(=O)NCCNc1ncnc2cccc(F)c12 | 24.9%
42 | CC(C)(C)n1cc(C2=CCN(CCc3ccccc3)CC2)cn1 | 50.2%
43 | CCc1ccc(C(=O)N2CCC(N(C)C(=O)OC(C)(C)C)C2)o1 (configuration not stated) | 71.2%
44 | COC[C@H]1CCCN1c1nccc(-c2cnn(-c3ccccc3C)c2)n1 | 78.5%
45 | CN(c1ncc(S(N)(=O)=O)s1)C1CCC1 | 52.2%
46 | CSc1ccc(S(=O)(=O)NC2CNC(=O)C2)cc1 (configuration not stated) | 42.1%
47 | Cc1nocc1C(=O)N1CCc2c(CN(C)C)nn(C)c2C1 | -1.12%
48 | COc1ccc(C(C(=O)O)N2CCC(Cn3cccn3)CC2)c(OC)n1 (configuration not stated) | -40%
49 | O=C(CCc1ccsc1)N1CCC(Nc2cccnn2)CC1 | 25.1%
50 | NC(=O)CCSCc1cc(Br)cc2cccnc12 | -57.1%
51 | COC(=O)c1ccnn1COc1ccc(Cl)cc1 | 16%
52 | Cc1nn(C)c2nc(N3CCCCC3c3ccc(F)cc3)sc12 (configuration not stated) | -11.6%

From ChEMBL document CHEMBL4513216, “Probing the Open Global Health Chemical Diversity Library for Multistage-Active Starting Points for Next-Generation Antimalarials” (ACS Infect Dis, 2020)
